Screening results (PubChem BioAssay)
Most compounds without a hit are left out; they make up all but 3.7% or so of the library.
Tau fluor cs = counter-screen for tau fibril formation inhibitors | hit rate 0.93% among 280,000 | AID 1463 | Potency, µM (highest dose often 57.7 µM), for the others: at the highest dose activity change, negative = decrease | tau K18 P301L Alexa594 fluorescence, heparin fibrillization; further: on the % scale 0 is the no-effect control and ±100 the full control effect; nearly all actives have a fitted effect of over 55% in size
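Human tau K18 P301L (15 uM unlabeled, 0.24 uM Alexa 594-labeled) in 100 mM sodium acetate pH 7 with 20 uM heparin, 6 hr at 37 C. ThT 30 uM added, 1 hr ambient; Alexa 594 FP and total fluorescence read at 555/632 nm.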
HTT cytoprotect = cytoprotection in Huntington HTT-Q103 PC12 cell model; PC12 HTT-Q103 induced, cytoprotection, ATP luminescence, 40 h; Potency, µM (highest dose often 56.4 µM), without a hit: cytoprotection (ATP increase), hits mostly activators; hit rate 0.14% among 230,000; further: % of control where 0% means no effect; nearly all actives have a fitted effect of over 45% in size
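ATP quantification (ATPlite) reports survival of PC12 cells in which tebufenozide, 100 nM final, switches on Htt exon 1 with 103 glutamines linked to GFP; compounds are titrated.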
Tau FP inhib = inhibitors of human tau fibril formation; K18 P301L tau heparin fibrillization, Alexa594 FP, 6 h; P10636; AID 1468; hit rate 0.39% among 280,000; Potency, µM (highest dose often 57.7 µM), without a hit: at the highest dose activity, negative = inhibition, usual class: inhibitors; further: on the % scale 0 is the no-effect control and ±100 the full control effect; nearly all actives have a fitted effect of over 55% in size
Target sequence (P10636 561-689 P618L limits assumed): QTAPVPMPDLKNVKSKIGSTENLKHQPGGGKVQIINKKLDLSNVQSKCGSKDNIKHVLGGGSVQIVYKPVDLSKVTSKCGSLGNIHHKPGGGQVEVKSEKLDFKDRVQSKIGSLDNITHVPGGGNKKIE
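Steps: dispense K18 P301L tau (15 uM plus 0.24 uM Alexa 594 tracer, final) in pH 7 sodium acetate; add compound; add heparin (20 uM final); incubate 6 hr, 37 C; add ThT (30 uM final); after 1 hr ambient, read FP.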
Tau fibril ThT = blocks human tau fibril formation measured by thioflavin T | Potency, µM (doses to about 57.4 µM), without a hit: at the highest dose activity, negative = inhibition, usual class: inhibitors | hit rate 2.1% among 270,000 | P10636 | recombinant tau K18 P301L (four-repeat tau fragment), heparin-induced fibrillization, ThT fluorescence | AID 1460; further: on the % scale 0 is the no-effect control and ±100 the full control effect; nearly all actives have a fitted effect of over 55% in size
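In this qHTS, human K18 P301L tau is incubated with compound and heparin for 6 hr at 37 C, and Thioflavin T fluorescence then reports fibril load.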
HttQ103 aggreg = mutant huntingtin aggregation inhibition; AID 1688; Potency, µM (doses to about 46.1 µM), for the others: at the highest dose activity change, negative = inhibition, hits mostly inhibitors; hit rate 1.1% among 220,000; PC12 HttQ103-GFP aggregates, Acumen cytometry, 40 h; further: on the % scale 0 is the no-effect control and ±100 the full control effect; nearly all actives have a fitted effect of over 60% in size
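PC12 cells stably carrying ecdysone-inducible HTT exon 1 Q103–GFP were induced with tebufenozide (100 nM final) and treated with library compounds in titration. GFP aggregates in lysates were counted by laser scanning cytometry.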
Starred values were filed as active, the others as inactive; ? = inconclusive; . = no result given; [ ] = dose if it differs, or a comment. The call rests on the fitted dose curve; in most records, active means well fitted curve in the direction sought with a large enough effect; inconclusive means small, poorly fitted or top-dose-only effect, or another doubt; inactive means no such curve, though single readings can be large; an effect the other way counts as inactive or inconclusive. Potency means the concentration at half of the fitted maximal effect.

SMILES	Tau fluor cs	HTT cytoprotect	Tau FP inhib	Tau fibril ThT	HttQ103 aggreg
CCOC(=O)c1c(-c2cccc([N+](=O)[O-])c2)csc1N	22.4µM*[quencher]	8.9%[10 µM]	6.6%	?	-2.7%
CCOC(=O)c1nc(N2CCN(c3ccc(F)cc3)CC2)c2c(C)noc2n1	-1.9%	.	-1.3%	-0.9%	.
CN1CCN(c2ccc(S(=O)(=O)N3CCCCC3)cc2NC(=O)c2ccc3ccccc3c2)CC1	-16.2%	23.2%[10 µM]	-10.3%	-4.8%	21.4%
COc1ccc(NC(=O)Cc2c(F)cccc2Cl)c(OC)c1	-1.0%	4.9%[10 µM]	3.8%	6.7%	14.2%
FC(F)(F)c1cccc(-c2ccc(/C=N/Nc3nncc(-c4ccccc4)n3)o2)c1	-16.6%	.	7.4%	?	?
COC(=O)Cn1c(C)c(C#N)c2ccccc21	6.6%	-28.8%[10 µM]	-0.8%	11.6%	-13.8%
CCCCSc1nnc2c(n1)OC(C)N(C(C)=O)c1ccccc1-2 (stereo not given)	8.2%	.	1.5%	12.2%	.
C(=N\Nc1nc(Nc2ccccc2)nc(Nc2ccccc2)n1)/c1cccnc1	?	-9.0%[10 µM]	?	?	4.47µM*
CC1=NN(c2ccccc2)C(=O)/C1=C/c1c(O)n(-c2ccc(F)cc2)[nH]c1=O	12.6µM*[quencher]	-25.1%[10 µM]	12.4%	4.47µM*	-1.5%
COC(=O)C1=C(C)N(Cc2ccccc2)C2=C(C(=O)c3ccccc3)C(c3ccccc3)[C@@](O)(C(=O)OC)C(=O)N2C1c1ccccc1 (stereo not given in full)	-5.5%[11.6 µM]	3.2%[10 µM]	-8.6%[11.6 µM]	?	.
O=C1/C(=C/Nc2ccc3c(c2)OCO3)CCc2ccccc21	7.94µM*[quencher]	-51.7%	?	1.58µM*	?
CCN(CC)CCCNC(=O)CCCn1ncn2c(cc3occc32)c1=O	-3.2%	.	-5.2%	0.8%	.
O=C(N/N=C/c1cc(Cl)cc([N+](=O)[O-])c1O)C1CC1	-16.8%	19.9%[10 µM]	3.1%	15.8µM*	17.5%[9.22 µM]
COc1cc(CNCc2ccncc2)cc(Br)c1OCc1ccccc1F	-10.8%	-47.5%	-1.9%	-2.0%	?
CCCC(=O)O[C@]1(C(=O)CCl)[C@H](C)C[C@@H]2[C@H]3CCC4=CC(=O)C=C[C@]4(C)[C@@]3(F)C(=O)C[C@@]21C	.	-11.1%	.	.	2.5%
CC(=O)c1c(C)n(-c2cccc(Cl)c2)c2ccc(OC(=O)c3ccccc3)cc12	-7.4%	.	2.7%	-1.1%	.
COc1ccc(COc2cc(-c3cccc(OC)c3)nc3ccc(NC(=O)c4ccc(Cl)cc4)cc23)cc1	-12.0%	-100.3%[40.3 µM]	20µM*	-10.1%	-25.7%
CN(C)S(=O)(=O)c1ccc(NC(=O)Cc2ccc(S(=O)(=O)N3CCOCC3)s2)cc1	-15.0%	-41.2%	8.0%	5.2%	-3.1%
Cc1ccc(NC(=O)CCn2c(=O)c3cccn3c3ccccc32)c(Cl)c1	-16.8%	.	9.9%	?	.
O[C@@H](C1=C/C(=C\c2ccncc2)c2ccccc21)c1ccncc1	.	-6.3%[10 µM]	.	.	.
COc1ccc2c3c(ccc2c1)N[C@H](C(=O)O)CC3	.	-14.3%[10 µM]	.	.	.
O=C(Nc1ccc(Cl)cc1)Nc1ccc(N2CCCC2)c(S(=O)(=O)Nc2ccccc2Cl)c1	2.82µM*[quencher]	1.0%[10 µM]	?	-7.6%	?
COc1ccc(N/N=C(/C)c2cnnc(-c3ccccc3)n2)cc1	?	.	10.7%	2.82µM*	-11.4%
CCOC(=O)c1c(C)oc2c1c(C=NCc1ccccn1)c(O)c1ccccc12	?	-1.8%[10 µM]	-7.8%	12.6µM*	?
O=C(/C=C/c1ccco1)NCC1CCCO1 (stereo not given)	-19.9%	-6.3%	?	14.1µM*	5.5%
SMILES	Tau fluor cs	HTT cytoprotect	Tau FP inhib	Tau fibril ThT	HttQ103 aggreg
O=C(CSc1nc(=O)n(Cc2ccccn2)c2c1CCC2)Nc1ccccc1	-7.6%	.	-12.1%	-11.9%	.
CC1=NN(c2ccccc2)C(=O)/C1=C/c1cccs1	-14.7%	-2.0%[10 µM]	-4.8%	?	6.7%
CCC(=O)N(C1=C(NC)C(=O)c2ccccc2C1=O)C(C)C	0.0%	-110.2%	8.2%	-7.2%	28.2µM*
COc1ccc(-c2csc(-c3[nH]cnc3N)n2)cc1	15.8µM*[quencher]	-21.3%	-1.0%	11.2µM*	-20.3%
CC(C)(N=NC(C)(C)C1=NCCN1)C1=NCCN1	.	4.9%[10 µM]	.	.	.
CN(C)CCC(=O)[C@@]1(O)CC[C@H]2[C@H]3CC=C4C[C@@H](O)CC[C@]4(C)[C@H]3CC[C@]21C	.	-0.8%[10 µM]	.	.	.
COc1ccc(Cl)cc1NC(=O)CCCn1c(C)c2cnn(-c3ccccc3)c(=O)c2c1C	-27.0%	.	1.4%	-17.9%	.
O=S(=O)(c1ccc(F)cc1)N1CN(Cc2ccco2)c2nc3ccccc3nc21	?	-24.7%[0.074 µM]	?	31.6µM*	2.7%[9.22 µM]
CC1CCN(S(=O)(=O)c2ccc3c(c2)N(CC(=O)N(C)Cc2ccccc2)C(=O)CO3)CC1	-14.3%	.	-0.3%	-4.0%	.
COc1ccc(N2C(=O)C(Cl)=C(Nc3ccccc3O)C2=O)cc1	?	?	?	10µM*	?
O=C1/C(=C/c2c[nH]c3ccccc23)CCC/C1=C\c1c[nH]c2ccccc12	7.94µM*[quencher]	13.0%[10 µM]	8.0%	?	-9.4%
COc1ccc(COC(=O)N/N=C2/C[C@@H](O)[C@@H](O)[C@@H]3[C@@H]4C(=O)N(C5CCCCC5)C(=O)[C@H]4CC[C@@H]23)cc1	-12.1%[11.6 µM]	2.7%[10 µM]	3.8%[11.6 µM]	-18.4%[11.5 µM]	.
O=S(=O)(Nc1ccc(-n2cccc2)cc1)c1ccc(F)cc1	?	-42.7%	-15.8%	-0.9%	-11.3%
COc1ccc(N/N=C(\C#N)C(=N)N2CCCCC2)cc1	-19.6%	-9.0%[10 µM]	8.7%	?	6.3%[9.22 µM]
Cn1cccc1/C=C1\SC(=S)N(NC(=O)c2ccccc2)C1=O	?	32.0%[10 µM]	1.5%	11.2µM*	1.7%
CCCCOCCOCCSC#N	.	1.7%	.	.	.
CCC(/C=C1\Sc2ccc(OC)cc2N1CC)=C\c1sc2ccc(OC)cc2[n+]1CCCS(=O)(=O)[O-]	0.794µM*[fluorescent]	-17.0%	?	3.55µM*	?
CCCCc1c(O)n(-c2ccccc2)[nH]c1=O	-11.2%	-51.2%	-11.0%	-7.4%	.
Fc1ccc2nc(Nc3ccccc3)sc2c1	?	.	13.3%	5.2%	-14.2%
COc1ccc(NS(=O)(=O)c2cc(NC(=O)/C=C/c3cccs3)ccc2N2CCOCC2)cc1	15.8µM*[quencher]	4.5%[1.9 µM]	3.7%	-9.1%	13.9%
O=C(O)c1cc(/C=C/c2ccc(N3CCOCC3)c([N+](=O)[O-])c2)nc2ccccc12	-21.9%	-49.4%[10 µM]	-4.6%	14.1µM*	-3.6%[9.22 µM]
N=C(N)S[C@H]1c2ccccc2-c2cc([N+](=O)[O-])ccc21	.	17.6%[10 µM]	.	.	.
COc1ccc(/C=C/C(=O)c2ccc3ccccc3c2O)cc1CN1CCOCC1	-22.8%	?	-15.5%	15.8µM*	?
Cc1ccc(-c2nc(Nc3ccc(N4CCOCC4)cc3)c3ccccc3n2)cc1	3.98µM*[quencher]	8.6%[10 µM]	?	15.8µM*	-9.0%[9.22 µM]
